# Sampled rows, rich in hits. Any-hit rate of the full collection: about 9%.
# Lamin A splicing – qHTS Assay for Modulators of Lamin A Splicing; HeLa LMNA splicing GFP/RFP minigene ratio, 48 h; Potency, µM (top dose mostly 46.1 µM), inactives show top-dose ratio change, negative = inhibition, most hits filed as inhibitors; 0.01% of 200,000 active; AID 1487, 2009; active = well fitted inhibition curve with a large enough effect in the signal ratio, with a control signal flat, not every such curve was filed as active; inconclusive = small, poorly fitted or top-dose-only effect, or effect the other way, or a change in a side signal; the % refers to the signal ratio; also: % is scaled to controls: 0 for no effect and ±100 for the full control effect
#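 S3 HeLa stable clones carrying a lamin A-EGFP splicing minigene plus DsRed2 were seeded at 600 cells/well in Opti-MEM with 2% FBS, pin-dosed and incubated 48 h at 37°C. Acumen cytometry (488 nm) gave the GFP/RFP total-intensity ratio.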
# HPGD block – qHTS Assay for Inhibitors of HPGD (15-Hydroxyprostaglandin Dehydrogenase); Potency, µM, for inactives: at the highest dose activity change, negative = inhibition, usual class: inhibitors; 15-hydroxyprostaglandin dehydrogenase [NAD(+)] (Homo sapiens), P15428; 4.3% of 150,000 active; purified HPGD, NADH fluorescence kinetic, PGE2 substrate; active = well fitted inhibition curve with a large enough effect, not every such curve was filed as active; inconclusive = small, poorly fitted or top-dose-only effect, or another doubt; inactive = no such curve, though single readings can be large or run the other way; also: % is scaled to controls: 0 for no effect and ±100 for the full control effect
# Target sequence (P15428 whole entry, looked up): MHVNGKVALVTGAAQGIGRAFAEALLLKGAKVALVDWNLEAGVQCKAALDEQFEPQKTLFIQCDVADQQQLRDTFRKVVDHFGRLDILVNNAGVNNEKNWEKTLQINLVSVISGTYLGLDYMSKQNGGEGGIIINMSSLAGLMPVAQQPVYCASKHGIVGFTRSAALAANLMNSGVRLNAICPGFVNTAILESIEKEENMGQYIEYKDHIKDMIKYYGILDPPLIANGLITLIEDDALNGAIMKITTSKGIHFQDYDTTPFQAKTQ
#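 20 nM HPGD preincubated 15 min at room temperature with compound in 50 mM Tris-HCl pH 8, 0.01% Tween 20. Started with 1 mM NAD+ and 30 uM prostaglandin E2; NADH fluorescence (360/450 nm) read 5 times over 30-s intervals, last minus first.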
# HTT aggregate – qHTS Multiplex Assay to Identify Dual Action Probes in a Cell Model of Huntington: Aggregate Formation (GFP); PC12 HttQ103-GFP aggregates, Acumen cytometry, 40 h; Potency, µM (highest dose often 46.1 µM), inactives show at the highest dose activity change, negative = inhibition, hits mostly inhibitors; 1.1% of 220,000 active; also: % is scaled to controls: 0 for no effect and ±100 for the full control effect; nearly all actives have a fitted effect of over 60% in size
#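 Steps: seed 1500 PC12 HTTQ103-GFP cells/well; add tebufenozide, 100 nM final; add compound titration; add ATPLite reagent; quantify GFP aggregates by laser scanning cytometry.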
# HTT cytoprotect – qHTS Multiplex Assay to Identify Dual Action Probes in a Cell Model of Huntington: Cytoprotection (ATP); Potency, µM (series often up to 56.4 µM), for inactives: cytoprotection (ATP increase), actives largely listed as activators; 0.14% of 230,000 active; PC12 HTT-Q103 induced, cytoprotection, ATP luminescence, 40 h; also: % of control where 0% means no effect; nearly all actives have a fitted effect of over 45% in size
#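 Stable PC12 Q103-GFP cells in serum-supplemented, phenol red-free DMEM; induction by tebufenozide at 100 nM final; compound dose series; cell viability quantified luminescently from ATP.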
# Luc counter – Counterscreen for Luciferase (Kinase-Glo TM) Inhibition. 0.28% of 200,000 active. Potency, µM (doses to about 38.3 µM), for the others: at the highest dose activity change, negative = inhibition, hits mostly inhibitors. Kinase-Glo luciferase, ATP luminescence, 8 min. Luciferin 4-monooxygenase (Photuris pensylvanica), Q27757; also: % is scaled to controls: 0 for no effect and ±100 for the full control effect; nearly all actives have a fitted effect of over 60% in size
#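 Inhibition of Kinase-Glo luciferase light generation was assessed at 10 uM ATP in pH 7.2 imidazole buffer, with luminescence measured after eight minutes at ambient temperature.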
# ALDH1A1 block – qHTS Assay for Inhibitors of Aldehyde Dehydrogenase 1 (ALDH1A1) | Aldehyde dehydrogenase 1A1 (Homo sapiens), P00352 | Purified ALDH1A1, NADH fluorescence, propionaldehyde substrate | Potency, µM (doses to about 75.3 µM), inactives show at the highest dose activity, negative = inhibition, hits mostly inhibitors | 7.3% of 220,000 active | AID 1030, 2008; active = well fitted inhibition curve with a large enough effect, not every such curve was filed as active; inconclusive = small, poorly fitted or top-dose-only effect, or another doubt; inactive = no such curve, though single readings can be large or run the other way;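 also: plate controls were no enzyme wells and a reference inhibitor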
# Target sequence (P00352 whole entry, looked up): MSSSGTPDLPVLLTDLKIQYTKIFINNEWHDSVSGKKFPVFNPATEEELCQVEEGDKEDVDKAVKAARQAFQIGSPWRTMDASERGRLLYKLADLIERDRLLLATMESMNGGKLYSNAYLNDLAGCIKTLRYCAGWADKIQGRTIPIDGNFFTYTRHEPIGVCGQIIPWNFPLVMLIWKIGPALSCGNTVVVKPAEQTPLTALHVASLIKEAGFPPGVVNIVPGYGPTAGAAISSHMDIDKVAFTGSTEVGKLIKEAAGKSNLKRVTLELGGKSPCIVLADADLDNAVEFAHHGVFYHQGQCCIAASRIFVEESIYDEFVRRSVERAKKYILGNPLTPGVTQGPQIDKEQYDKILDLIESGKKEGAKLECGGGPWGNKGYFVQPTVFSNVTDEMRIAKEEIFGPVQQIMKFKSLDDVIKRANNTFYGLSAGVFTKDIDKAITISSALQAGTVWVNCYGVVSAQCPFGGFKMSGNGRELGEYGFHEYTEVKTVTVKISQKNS
# * marks the source's active call; other numbers are inactive results; ? = inconclusive; nt = no result given; [ ] = remark or other dose. Unless noted, calls follow the shape of the dose curve; as a rule, active = well fitted curve in the direction sought with a large enough effect; inconclusive = small, poorly fitted or top-dose-only effect, or another doubt; inactive = no such curve, though single readings can be large; an effect the other way counts as inactive or inconclusive. Potency is read from the fitted curve at half-maximal effect.
SMILES,Lamin A splicing,HPGD block,HTT aggregate,HTT cytoprotect,Luc counter,ALDH1A1 block
NNc1nc(-c2ccccc2)c2ccccc2n1,-21%[46 µM],nt,-31%,-54%,0%,1%
CC(=O)c1cccc(OCC(=O)N2CCN(c3ccc(C(F)(F)F)cn3)CC2)c1,nt,nt,-25%,-44%,0%,-4%
O=C(/C=C/c1ccc(OCc2ccccc2)c(OCc2ccccc2)c1)c1cccnc1,?,-25%,21%,3%[1.9 µM],-2%,7.1µM*
CC(=O)NC(C)C12CC3CC(CC(C(=O)O)(C3)C1)C2 (configuration not stated),0%,0%,-2%,1%[0.074 µM],-3%,3%
CC1=C(C#N)C(c2ccccc2)C2=C(N1)c1ccccc1C2=O (configuration not stated),-2%,22µM*,-15%,nt,2%,13µM*
C/C(N)=C(/C#N)C(=O)CSc1nn(-c2ccc(Cl)cc2)c(=S)s1,-6%[9.22 µM],nt,?,-96%,1%,5%
O=S(=O)(c1ccc(NC(=S)NCCC(c2ccccc2)c2ccccc2)cc1)N1CCOCC1,?,-16%,?,-36%[10 µM],-1%,13µM*
O=C(O)CSc1cc(NS(=O)(=O)c2cccc([N+](=O)[O-])c2)c2ccccc2c1O,nt,nt,-12%[9.22 µM],-31%[10 µM],nt,3.5µM*
Cc1cccc(C(=O)NCCc2csc(C)n2)c1,-10%,-11%,-33%,2%[10 µM],6%,-3%
CCOC(=O)C1(C)C=C(Nc2ccc(OC)cc2)C(=O)N1c1ccc(OC)cc1 (configuration not stated),-11%,?,26%,-13%[10 µM],-1%,2.8µM*
N#CNC(N)=Nc1cccc(Cl)c1,1%,-10%,-6%,-4%[0.074 µM],-4%,?
Cc1ccc(NCCC(=O)c2cccc([N+](=O)[O-])c2)cc1,-16%,-10%,?,13%[10 µM],2%,0.32µM*
O=C1OC(/C(=C\Nc2cc(Cl)ccc2O)[N+](=O)[O-])c2ccccc21 (configuration not stated),-10%[9.22 µM],nt,-1%[9.22 µM],?,3%,14µM*
O=C(NNc1nc(=O)c2cccnc2s1)c1ccccc1O,nt,nt,7.9µM*,-51%[10 µM],-1%,7%
COc1ccc(C(F)(F)F)cc1NC(=O)c1nc2nc(C)cc(C(F)F)n2n1,-1%,?,8%,17%,1%,-12%
COc1ccc(S(=O)(=O)N2CCC(C(=O)N3CCc4ccccc4C3)CC2)cc1C,1%,-3%,-15%,-22%,-1%,-2%
COc1ccc(-c2nc3ccc([N+](=O)[O-])cc3[nH]2)cc1,?,-17%,?,2%[0.074 µM],-5%,-18%
O=[N+]([O-])c1ccc(Nc2ccccc2F)nc1,?,nt,2%[9.22 µM],5%[10 µM],-5%,-2%
N=c1c2c(-c3ccccc3)c(-c3ccccc3)n(Cc3ccco3)c2ncn1Cc1ccco1,?,-2%,11µM*,-154%,-5%,-1%
COCC(C)n1c(C)cc(C(=O)CSc2nc3ccccc3c(=O)[nH]2)c1C (configuration not stated),?,32µM*,?,-95%,-5%,-8%
CCOc1ccc(N2C(=O)CC(NCCc3c[nH]c4ccccc34)C2=O)cc1 (configuration not stated),nt,nt,11%,-41%,-1%,11µM*
COc1ccc(Cc2nnc(-c3cccc(C)c3)o2)cc1OC,?,18µM*,-23%,-6%,3%,-7%
CC(=O)O[C@]1(C(C)=O)CC[C@H]2[C@@H]3C=C(Cl)C4=CC(=O)CC[C@]4(C)[C@H]3CC[C@@]21C,?,-7%,-3%,-56%,2%,?
O=C(CCCSc1nc2ccccc2s1)NCc1ccc2c(c1)OCO2,-18%,-24%,5%,2%[1.9 µM],1%,3.5µM*
N#Cc1c(NC(=O)C2CC(Cl)=CCC2C(=O)O)sc2c1CCCC2 (configuration not stated),nt,nt,nt,nt,1%,18µM*
SMILES,Lamin A splicing,HPGD block,HTT aggregate,HTT cytoprotect,Luc counter,ALDH1A1 block
Cc1cc(N2CCCCC2)n2ncc(-c3ccc(Cl)cc3)c2n1,5%,?,?,-34%,-1%,?
O=C(c1ccc(F)cc1)N1CCCCC(Sc2nnc3ccccn23)C1=O (configuration not stated),9%,-10%,12%,5%[10 µM],-3%,0%
NC(=O)COC(=O)c1oc2ccccc2c1CSc1ccc(Cl)cc1,-13%,-4%,11µM*,32%[10 µM],3%,-5%
CCCCCCNC(=O)C(C#N)c1nc2ccccc2nc1N1CCCC1 (configuration not stated),3%,?,-2%,3%[10 µM],-3%,?
CCCOc1ccc(N2C(=O)CC(NCCc3ccc(S(N)(=O)=O)cc3)C2=O)cc1 (configuration not stated),14%,-6%,-9%,-5%[10 µM],1%,7.9µM*
Cc1cc(OC(=O)CNC(=O)OC(C)(C)C)c2c(C)cc(=O)oc2c1,?,18µM*,-7%,0%,-3%,16µM*
S=c1[nH]nc(-c2ccncc2)n1/N=C/C(Cl)=C\c1ccccc1,-12%[46 µM],nt,-22%[9.22 µM],0%[10 µM],1%,-14%
Cn1cc(/C=C2\SC(=O)NC2=S)c2ccccc21,nt,nt,?,-37%,-5%,1.4µM*
CN1CSC2=C(C#N)C(c3cccc(OCc4ccccc4)c3)CC(=O)N2C1 (configuration not stated),?,14µM*,11%,-14%,-1%,7.9µM*
O=C(CN1CCN(c2ccccc2)CC1)Nc1ccccc1Cl,-15%[46 µM],nt,0%,-21%,0%,0%
CCCCCCCC1=CC2=CC(=O)C(C)(OC(C)=O)C(=O)C2=CN1CCc1ccccc1 (configuration not stated),?,-7%,-10%,-22%[10 µM],-2%,-4%
O=S(=O)(c1ccc(NC(=S)NN=C2CCCCC2)cc1)N1CCOCC1,-14%[46 µM],nt,17%,-33%,-3%,14µM*
COc1cccc(CCc2nnc(CCC(=O)NCCc3cccc(C)n3)o2)c1,4%[46 µM],nt,19%[9.22 µM],26%[10 µM],-2%,?
CCCCCc1ccc(-c2ccc(/C=C/C(N)=O)cc2)nc1,-15%,?,-3%,-4%[10 µM],0%,?
COc1cccc(-c2nnc3n2N=C(c2cc(OC)ccc2OC)CS3)c1,2%,28µM*,-8%,-64%,0%,-6%
COc1cccc(-n2nnnc2SCC(=O)NCCc2ccccc2)c1,14%,-15%,-6%,12%,-1%,?
CC(=O)[C@H]1[C@@H]2C(=O)N(c3cccc(Cl)c3)C(=O)[C@@H]2[C@H]2c3ccccc3C=CN21,11%,35µM*,6%,-24%,-4%,7.9µM*

# Compound activity: PubChem, National Center for Advancing Translational Sciences (NCATS)
